The results in this text go back to PubChem BioAssay.

Test [1] is described as follows: PAX8 transcriptional activity inhibition in RMG-I – RMG-I cells, luciferase, cherry-pick, dose response (AID 687027;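 active means every replicate test run called active, with the signal dropping as expected and potency within twice the top valid dose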). Particulars: RMG-I TPO-Luc reporter, SteadyGlo luminescence, 24 h; series mostly up to 35 µM.
Test [2] can be described thus: RMG-1 ovarian cancer cell viability loss – cherry-pick, dose response (AID 687029).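 Further: cells exposed to compound for 96 hours.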 Particulars: RMG-1 viability, CellTiterGlo ATP luminescence, 96 h; series mostly up to 35 µM. Background: ATP-based viability assays read luminescence as a measure of living cells.
The nature of test [3]: general cell-killing toxicity readout – plate reader, dry powder samples, cytotoxicity control for PAX8 inhibitor project, dose response (AID 743021; call rule not given here). Particulars: cell line, non-specific cytotoxicity counter-screen; series mostly up to 35 µM. Background: The purpose of a counterscreen is to sort out artefacts and off-target activity.
Test [4] can be described thus: CMV-driven luciferase expression suppression in HEK293 – cell-based, luminescence, dry powder, counter-screen for Pax8 inhibitor project, dose response (AID 743020;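 active means signal-lowering compounds whose fitted half-maximal concentration is at or below twice the top tested dose in every run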;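 further: HEK293 cells stably expressing the CMV luciferase reporter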). The conditions noted are these: HEK293 CMV-luciferase reporter, SteadyGlo luminescence, 24 h; series mostly up to 35 µM.
A short description of test [5]: IGROV1 cell killing – plate reader, dry powder samples, PAX8 inhibitor project, dose response (AID 743043; call rule not given here;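 further: more negative means fewer viable cells or more cytotoxicity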). Particulars: IGROV1 ovarian cancer cell cytotoxicity; series mostly up to 35 µM.
Test [6] is described as follows: OVCAR-3 cell viability loss – plate reader, dry powder samples, PAX8 inhibitor project, dose response (AID 743044; call rule not given here). Particulars: NIH:OVCAR-3 ovarian cancer cell viability; max activity: at 35 µM, active compounds read low unless noted; series mostly up to 50 µM.
A short description of test [7]: toxicity toward immortalized ovarian surface epithelium – cell-based, plate reader, dry powder samples, cytotoxicity control for PAX8 inhibitor project, dose response (AID 743045; call rule not given here;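 further: 0% = neutral control median and -100% = positive control median; more negative values mean more cell killing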). The conditions noted are these: IOSE-T80 ovarian epithelial cells; series mostly up to 35 µM.
Test [8] in a line: OVCAR8 cell viability loss – plate reader, dry powder samples, PAX8 project, dose response (AID 743197; call rule not given here). The conditions noted are these: series mostly up to 35 µM.

Entries with a potency or affinity are not part of this list. Inconclusive results are not listed. A number with no mark means an inactive call. Active and inactive are the calls of the source.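 How the source made its calls, unless noted: active means signal drop whose fitted half-maximal concentration is at most twice the top valid dose, in every test run; inconclusive means mixed calls across runs, poor fit, or flat 30 to 70% inhibition; inactive means wrong direction, flat within 30%, or potency beyond limit.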

Take `CCN1CCN(c2nc(-c3cccs3)nc3ccccc23)CC1`: the compound was classed as inactive in test [1] and in test [3]. The activity change, negative = inhibition in test [2] is 16.7% [at 8 µM].

Take `COC1OC(COCc2ccccc2)C2OC(C)(C)OC2C1O` (centres undefined): the result in test [1], in test [2], in test [4] and in test [3] was inactive.

In the case of `Nc1ncn([C@H]2C[C@H](O)[C@@H](CO)O2)c(=O)n1`, the compound was classed as inactive in test [1], in test [2], in test [4] and in test [3].

As to `O=C(NC1CCCCCC1)C1c2ccccc2C(=O)N1Cc1cccs1` (centres undefined), the result in test [1], in test [2], in test [4] and in test [3] was inactive.

For the compound `CN(C(=O)COC(=O)C1CCN(S(=O)(=O)c2c(Cl)cccc2Cl)CC1)C1CCS(=O)(=O)C1` (centres undefined), the call in test [1], in test [2], in test [4] and in test [3] was inactive.

For the compound `Cc1nnc(N/N=C/c2cccc(C(F)(F)F)c2)n1N`, the call in test [1], in test [2] and in test [3] was inactive.

Take `CO[C@@H]1CN(C)C(=O)c2cc(NC(=O)c3nc4ccccc4s3)ccc2OC[C@H](C)NC[C@H]1C`: the result in test [1], in test [2], in test [4], in test [3], in test [5] and in test [7] was inactive. The compound was called inactive in test [8]. In addition, in test [6], the max activity is -38.8% [at 30 µM, active compounds read low].

Regarding `COc1ccccc1NC(=O)c1nc(S(=O)(=O)Cc2ccccc2)ncc1Cl`, the compound was classed as inactive in test [2].

Regarding `COc1ccc(OCc2cccc(C(=O)Nc3cc(C)on3)c2)cc1`, the compound was classed as inactive in test [2].

Take `COc1ccc(NC(=O)N2CCCCN3[C@@H](CO)[C@@H](c4ccc(C#Cc5ccccc5)cc4)[C@@H]3C2)cc1`: the call in test [2] was inactive.

Turning to `COC(=O)C1=C(C)N(Cc2cccc(C(F)(F)F)c2)C(=NCc2ccc(OC)cc2)NC1c1cccc(F)c1` (centres undefined), in test [2], the outcome was inactive.

In the case of `CN(C)CCNC(=O)c1cccc(-c2cnc3c(NC=O)cc(-c4cccc(C(F)(F)F)c4)cn23)c1`, the result in test [2] was inactive.

For the compound `CCOc1ccc(C(=O)O/N=C(\N)c2ccccn2)cc1`, the outcome in test [2] was inactive.

In the case of `CN=c1scc(-c2ccccc2F)n1/N=C/c1ccc[nH]1`, the call in test [2] was inactive.

On to `COc1ccc(-c2cc(CNc3nc(NC(C)C)nc4cc(-c5ccccc5)sc34)on2)cc1`, for which the call in test [2] was inactive.

Take `COC(=O)C1C=CC(OC2OC(COC(C)=O)C(OC(C)=O)C(OC(C)=O)C2OC(C)=O)n2c(=O)n(-c3ccccc3)c(=O)n21` (centres undefined): the call in test [2] was inactive.
